# Results as given in PubChem BioAssay (EPA / NIEHS).
# Inconclusive results are not listed. The source made the active and inactive calls. The calls were made as follows: active = hit-call score of the fitted dose curve at least 0.9, where 1 is the maximum; inconclusive = response in the unintended direction; inactive = score below 0.9.
# Experiments:
# [1] = molecular target: D(1A) dopamine receptor (Homo sapiens) (UniProt P21728); experiment: NVS_GPCR_hDRD1: NovaScreen (NVS) G Protein-Coupled Receptor Assay for human Dopamine Receptor D1 (DRD1) (AID 2283269)
# Outline: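 Extracted HEK293 DRD1 is incubated 1 h with compound and a tritiated or iodinated radioligand, then filtered and counted. Screening runs 25 uM in duplicate with on-plate positive and negative controls.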
# [2] = molecular target: human Leukotriene B4 Receptor 1 (LTB4-BLT1), LTB4R (gene 1241) (UniProt Q15722); experiment: NVS_GPCR_hLTB4_BLT1: NovaScreen (NVS) G Protein-Coupled Receptor Assay for human Leukotriene B4 Receptor 1 (LTB4-BLT1) (AID 2283271)
# Outline: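 Cell-free human neutrophil receptor preparation, 1 h exposure, radioligand binding read by filter scintillation counting. Single 25 uM duplicate screen, then concentration series topping at 50 uM; binding loss scored against DMSO baseline.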
# [3] = molecular target: human Histamine 1 Receptor (H1), HRH1 (gene 3269) (UniProt P35367); experiment: NVS_GPCR_hH1: NovaScreen (NVS) G Protein-Coupled Receptor Assay for human Histamine 1 Receptor (H1) (AID 2283268)
# Outline: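 Filter-based scintillation detection of radioligand binding to human H1, 1 h incubation; chemicals screened in duplicate at 25 uM, then concentration-response; signal loss relative to DMSO taken as activity.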
# [4] = molecular target: Muscarinic acetylcholine receptor M5 (Homo sapiens) (UniProt P08912); experiment: NVS_GPCR_hM5: NovaScreen (NVS) G Protein-Coupled Receptor Assay for human Muscarinic, M5 Receptor (AID 2283275)
# Outline: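 Chemicals passing a primary duplicate screen at 25 uM were run as singleton concentration series, maximum 50 uM. Displacement of a specific radioligand from CHO-extracted receptor was read by filter scintillation after 1 h, relative to DMSO.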
# [5] = molecular target: Muscarinic acetylcholine receptor M2 (Homo sapiens) (UniProt P08172); experiment: NVS_GPCR_hM2: NovaScreen (NVS) G Protein-Coupled Receptor Assay for human Muscarinic, M2 Receptor (AID 2283273)
# Outline: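 CHO-expressed human M2 receptor preparation, competitive displacement of a radioligand read by filter-based scintillation counting after 1 h. Single 25 uM duplicate screen, then concentration-response follow-up of actives; DMSO baseline.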
# [6] = molecular target: human Neuropeptide Receptor Y1 (NPY1), NPY1R (gene 4886) (UniProt P25929); experiment: NVS_GPCR_hNPY1: NovaScreen (NVS) G Protein-Coupled Receptor Assay for human Neuropeptide Receptor Y1 (NPY1) (AID 2283276)
# Outline: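 Displacement of specific radioligand from NPY1 receptor of SK-N-MC origin, read by filtration and scintillation after 1 h. Compounds first tested at 25 uM in duplicate, then actives in concentration series; signal loss relative to DMSO.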
# [7] = molecular target: human Muscarinic, M4 Receptor, CHRM4 (gene 1132) (UniProt P08173); experiment: NVS_GPCR_hM4: NovaScreen (NVS) G Protein-Coupled Receptor Assay for human Muscarinic, M4 Receptor (AID 2283274)
# Outline: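 Filter-based scintillation counting of radioligand bound to CHO-expressed human M4 preparations after 1 h; loss of signal fitted versus DMSO. Initial duplicate testing at 25 uM, concentration-response follow-up for actives.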
# [8] = molecular target: human Endothelin Receptor Type B (ETB), EDNRB (gene 1910) (UniProt P24530); experiment: NVS_GPCR_hETB: NovaScreen (NVS) G Protein-Coupled Receptor Assay for human Endothelin Receptor Type B (ETB) (AID 2283267)
# Outline: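 Filter-based scintillation readout of radioligand displacement, 4 h, using membranes from human astrocytoma cells. Actives from a 25 uM duplicate screen were retested in concentration-response (top 50 uM) relative to DMSO baseline.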
# [9] = molecular target: Muscarinic acetylcholine receptor M1 (Homo sapiens) (UniProt P11229); experiment: NVS_GPCR_hM1: NovaScreen (NVS) G Protein-Coupled Receptor Assay for human Muscarinic, M1 Receptor (AID 2283270)
# Outline: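 Actives from a duplicate 25 uM single-point screen were retested in concentration series. Binding measured as displacement of a radioligand from CHO-derived receptor preparation, 1 h incubation, filtration and scintillation counting, analysed as signal loss against DMSO.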
# [10] = molecular target: Muscarinic acetylcholine receptor M3 (Homo sapiens) (UniProt P20309); experiment: NVS_GPCR_hM3: NovaScreen (NVS) G Protein-Coupled Receptor Assay for human Muscarinic, M3 Receptor (AID 2283272)
# Outline: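 Radioligand displacement binding on human M3 receptor in CHO-derived membranes, 1 h incubation, filter-based scintillation counting. Primary screen in duplicate at 25 uM; actives followed up in concentration series; loss of signal versus DMSO.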
# human Histamine 1 Receptor (H1), HRH1 (gene 3269), sequence (P35367 whole entry, looked up): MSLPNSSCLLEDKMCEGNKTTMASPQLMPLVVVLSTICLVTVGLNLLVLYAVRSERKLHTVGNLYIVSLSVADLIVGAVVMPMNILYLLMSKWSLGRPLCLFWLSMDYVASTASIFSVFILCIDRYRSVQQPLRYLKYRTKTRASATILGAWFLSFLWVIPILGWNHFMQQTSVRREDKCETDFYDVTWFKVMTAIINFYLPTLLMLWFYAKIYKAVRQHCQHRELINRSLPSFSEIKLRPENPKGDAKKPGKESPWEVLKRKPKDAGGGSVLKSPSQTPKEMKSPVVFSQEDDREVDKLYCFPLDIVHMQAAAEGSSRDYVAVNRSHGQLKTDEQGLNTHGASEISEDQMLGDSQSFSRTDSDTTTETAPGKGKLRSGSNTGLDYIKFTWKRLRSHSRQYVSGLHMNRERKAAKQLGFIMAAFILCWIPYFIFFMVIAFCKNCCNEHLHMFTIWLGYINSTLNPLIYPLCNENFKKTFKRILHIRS
# human Leukotriene B4 Receptor 1 (LTB4-BLT1), LTB4R (gene 1241), sequence (Q15722 whole entry, looked up): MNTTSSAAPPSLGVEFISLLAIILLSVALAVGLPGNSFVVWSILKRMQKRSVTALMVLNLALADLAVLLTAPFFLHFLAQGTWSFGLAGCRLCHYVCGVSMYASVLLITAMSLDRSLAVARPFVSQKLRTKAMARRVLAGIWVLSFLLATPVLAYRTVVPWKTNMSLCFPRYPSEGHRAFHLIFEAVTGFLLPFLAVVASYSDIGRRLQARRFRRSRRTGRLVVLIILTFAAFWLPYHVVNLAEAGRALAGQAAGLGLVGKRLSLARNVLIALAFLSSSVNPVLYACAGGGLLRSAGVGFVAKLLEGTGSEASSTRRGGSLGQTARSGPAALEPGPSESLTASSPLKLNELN
# human Muscarinic, M4 Receptor, CHRM4 (gene 1132), sequence (P08173 whole entry, looked up): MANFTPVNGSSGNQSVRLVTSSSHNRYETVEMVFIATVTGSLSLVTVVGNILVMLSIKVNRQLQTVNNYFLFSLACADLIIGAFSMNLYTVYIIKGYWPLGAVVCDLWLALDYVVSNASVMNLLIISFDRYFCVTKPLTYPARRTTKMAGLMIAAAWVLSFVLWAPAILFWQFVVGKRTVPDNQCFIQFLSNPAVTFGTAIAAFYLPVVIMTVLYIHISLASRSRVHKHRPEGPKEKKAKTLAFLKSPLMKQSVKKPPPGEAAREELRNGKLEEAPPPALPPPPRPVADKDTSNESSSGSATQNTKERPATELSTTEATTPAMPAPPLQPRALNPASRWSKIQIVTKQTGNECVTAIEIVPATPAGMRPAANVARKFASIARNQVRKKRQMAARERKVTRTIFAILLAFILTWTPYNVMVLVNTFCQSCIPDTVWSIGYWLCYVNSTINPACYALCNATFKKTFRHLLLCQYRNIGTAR
# Muscarinic acetylcholine receptor M5 (Homo sapiens), sequence (P08912 whole entry, looked up): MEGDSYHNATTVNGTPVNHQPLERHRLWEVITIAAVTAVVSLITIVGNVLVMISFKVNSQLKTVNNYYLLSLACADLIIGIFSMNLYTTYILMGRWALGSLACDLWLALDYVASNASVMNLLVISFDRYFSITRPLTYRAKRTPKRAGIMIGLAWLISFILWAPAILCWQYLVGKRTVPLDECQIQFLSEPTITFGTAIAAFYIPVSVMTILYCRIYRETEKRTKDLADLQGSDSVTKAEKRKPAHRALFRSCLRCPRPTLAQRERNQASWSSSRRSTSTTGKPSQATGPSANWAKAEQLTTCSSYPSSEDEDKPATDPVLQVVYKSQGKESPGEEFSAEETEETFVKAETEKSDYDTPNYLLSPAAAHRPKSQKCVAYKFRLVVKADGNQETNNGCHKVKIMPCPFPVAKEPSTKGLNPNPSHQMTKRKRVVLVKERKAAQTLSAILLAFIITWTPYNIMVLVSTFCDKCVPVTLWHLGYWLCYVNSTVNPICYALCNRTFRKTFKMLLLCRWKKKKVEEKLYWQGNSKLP
# Muscarinic acetylcholine receptor M2 (Homo sapiens), sequence (P08172 whole entry, looked up): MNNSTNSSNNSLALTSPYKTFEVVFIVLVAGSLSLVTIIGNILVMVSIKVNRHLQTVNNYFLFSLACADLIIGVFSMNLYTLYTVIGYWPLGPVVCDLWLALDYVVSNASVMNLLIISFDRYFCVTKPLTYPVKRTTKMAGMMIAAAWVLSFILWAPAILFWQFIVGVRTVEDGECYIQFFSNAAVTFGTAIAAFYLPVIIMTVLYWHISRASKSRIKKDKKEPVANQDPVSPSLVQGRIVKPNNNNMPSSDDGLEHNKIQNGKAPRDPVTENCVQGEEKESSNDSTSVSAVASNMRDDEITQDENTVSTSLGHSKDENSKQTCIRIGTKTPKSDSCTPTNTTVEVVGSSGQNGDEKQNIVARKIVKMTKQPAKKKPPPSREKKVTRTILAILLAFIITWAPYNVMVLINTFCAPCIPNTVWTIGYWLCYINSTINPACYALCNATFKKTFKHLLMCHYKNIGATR
# D(1A) dopamine receptor (Homo sapiens), sequence (P21728 whole entry, looked up): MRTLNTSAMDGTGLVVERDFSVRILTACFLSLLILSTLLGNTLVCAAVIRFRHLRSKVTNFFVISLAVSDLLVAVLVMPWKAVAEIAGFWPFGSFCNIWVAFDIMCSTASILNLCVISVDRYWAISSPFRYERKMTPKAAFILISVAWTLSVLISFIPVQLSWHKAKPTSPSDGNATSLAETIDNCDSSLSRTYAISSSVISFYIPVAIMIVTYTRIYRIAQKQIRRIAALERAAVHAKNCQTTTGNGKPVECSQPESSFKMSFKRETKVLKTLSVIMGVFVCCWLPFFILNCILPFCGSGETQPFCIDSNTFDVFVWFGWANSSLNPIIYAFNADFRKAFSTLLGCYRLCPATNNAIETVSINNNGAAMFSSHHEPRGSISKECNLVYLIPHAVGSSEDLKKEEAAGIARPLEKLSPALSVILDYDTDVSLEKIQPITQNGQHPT
# human Endothelin Receptor Type B (ETB), EDNRB (gene 1910), sequence (P24530 whole entry, looked up): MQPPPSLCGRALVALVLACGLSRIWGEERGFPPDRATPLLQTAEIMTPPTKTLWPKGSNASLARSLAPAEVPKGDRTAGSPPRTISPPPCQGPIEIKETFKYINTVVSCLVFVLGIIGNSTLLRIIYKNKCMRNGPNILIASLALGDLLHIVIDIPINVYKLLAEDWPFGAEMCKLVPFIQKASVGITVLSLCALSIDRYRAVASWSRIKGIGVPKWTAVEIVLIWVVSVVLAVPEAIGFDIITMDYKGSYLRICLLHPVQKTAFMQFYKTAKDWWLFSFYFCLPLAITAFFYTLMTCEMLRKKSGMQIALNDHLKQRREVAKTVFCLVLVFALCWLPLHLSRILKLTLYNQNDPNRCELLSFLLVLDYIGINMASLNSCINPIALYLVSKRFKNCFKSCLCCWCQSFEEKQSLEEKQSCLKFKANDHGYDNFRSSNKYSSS
# human Neuropeptide Receptor Y1 (NPY1), NPY1R (gene 4886), sequence (P25929 whole entry, looked up): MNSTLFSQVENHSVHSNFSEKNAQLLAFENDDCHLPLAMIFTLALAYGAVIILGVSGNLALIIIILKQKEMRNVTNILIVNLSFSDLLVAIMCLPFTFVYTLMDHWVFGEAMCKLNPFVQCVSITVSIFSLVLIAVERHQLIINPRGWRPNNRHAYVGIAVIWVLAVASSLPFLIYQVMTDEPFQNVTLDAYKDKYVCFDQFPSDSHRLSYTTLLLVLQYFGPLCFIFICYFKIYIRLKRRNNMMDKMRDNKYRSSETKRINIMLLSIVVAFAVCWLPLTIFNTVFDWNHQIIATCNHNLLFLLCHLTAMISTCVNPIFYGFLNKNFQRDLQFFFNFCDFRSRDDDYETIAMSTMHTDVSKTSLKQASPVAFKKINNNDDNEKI
# Muscarinic acetylcholine receptor M3 (Homo sapiens), sequence (P20309 whole entry, looked up): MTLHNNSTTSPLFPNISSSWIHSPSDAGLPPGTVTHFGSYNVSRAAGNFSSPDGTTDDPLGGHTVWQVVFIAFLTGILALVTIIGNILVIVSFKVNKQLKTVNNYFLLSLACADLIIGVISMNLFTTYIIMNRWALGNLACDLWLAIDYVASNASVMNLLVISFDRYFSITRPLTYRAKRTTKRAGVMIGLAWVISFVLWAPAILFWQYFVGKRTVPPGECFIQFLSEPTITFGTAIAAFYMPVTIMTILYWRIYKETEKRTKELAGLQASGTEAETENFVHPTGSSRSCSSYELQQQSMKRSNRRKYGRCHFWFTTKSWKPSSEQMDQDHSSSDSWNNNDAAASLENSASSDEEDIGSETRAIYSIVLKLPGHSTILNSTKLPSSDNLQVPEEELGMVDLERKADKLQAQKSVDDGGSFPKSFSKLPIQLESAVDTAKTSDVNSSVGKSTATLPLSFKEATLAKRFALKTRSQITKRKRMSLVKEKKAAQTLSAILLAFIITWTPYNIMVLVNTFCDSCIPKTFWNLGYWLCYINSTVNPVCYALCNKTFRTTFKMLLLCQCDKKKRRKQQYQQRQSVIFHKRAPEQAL
# Muscarinic acetylcholine receptor M1 (Homo sapiens), sequence (P11229 whole entry, looked up): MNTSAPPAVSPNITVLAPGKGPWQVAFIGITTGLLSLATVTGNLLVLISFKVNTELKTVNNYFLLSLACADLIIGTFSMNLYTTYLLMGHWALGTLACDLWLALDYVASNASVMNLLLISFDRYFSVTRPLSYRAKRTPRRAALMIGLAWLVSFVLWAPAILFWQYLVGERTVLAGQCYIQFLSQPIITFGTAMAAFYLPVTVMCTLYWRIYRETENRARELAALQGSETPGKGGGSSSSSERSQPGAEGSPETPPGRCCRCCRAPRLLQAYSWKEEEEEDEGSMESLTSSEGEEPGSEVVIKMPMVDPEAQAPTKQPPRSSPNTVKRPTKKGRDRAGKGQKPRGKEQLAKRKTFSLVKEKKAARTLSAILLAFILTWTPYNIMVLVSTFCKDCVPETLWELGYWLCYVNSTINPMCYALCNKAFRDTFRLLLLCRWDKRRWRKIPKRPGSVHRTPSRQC
smiles,measurement,setting,value
O=C1OC(c2ccc(O)cc2)(c2ccc(O)cc2)c2ccccc21,AC50,[1],4.96 µM (active)
CC(=O)OCC(COC(C)=O)OC(C)=O,AC50,[2],40.5 µM (active)
O=C(N[C@@H](c1ccccc1)[C@@H]1CCCCN1)c1cccc(C(F)(F)F)c1Cl,outcome,[3],inactive
same,AC50,[1],12.1 µM (active)
same,AC50,[4],25 µM (active)
O=Cc1ccccc1C=O,AC50,[5],17 µM (active)
same,AC50,[6],12.9 µM (active)
O=NO,outcome,[7],inactive
CC(N)=O,outcome,[8],inactive
CCN(CC)CCOc1ccc(C(=C(Cl)c2ccccc2)c2ccccc2)cc1,AC50,[8],32.3 µM (active)
same,AC50,[1],2.28 µM (active)
same,AC50,[7],4.2 µM (active)
same,AC50,[4],2.53 µM (active)
same,AC50,[6],31.8 µM (active)
Cc1cc(SC2=C(O)C[C@@](CCc3ccc(N)cc3)(C(C)C)OC2=O)c(C(C)(C)C)cc1CO,outcome,[3],inactive
same,outcome,[1],inactive
same,outcome,[9],inactive
same,outcome,[7],inactive
same,outcome,[4],inactive
CCc1nc(N)nc(N)c1-c1ccc(Cl)cc1,AC50,[1],4.73 µM (active)
same,outcome,[10],inactive
same,AC50,[5],13.9 µM (active)
same,outcome,[7],inactive
CC(=O)[C@@]1(O)CC[C@H]2[C@@H]3CCC4=CC(=O)CC[C@]4(C)[C@H]3CC[C@@]21C,AC50,[5],0.617 µM (active)
CSc1ccc(Oc2ccc(S(N)(=O)=O)cc2CN(C)C)cc1C,AC50,[3],19.6 µM (active)
same,AC50,[1],5.11 µM (active)
same,outcome,[2],inactive
CCCCC(CC)CO (stereo unspecified),outcome,[2],inactive
CN(C)C(=O)NC1(c2ccccc2)CCN(CC[C@@]2(c3ccc(F)c(F)c3)CN(C(=O)c3ccccc3)CCO2)CC1,AC50,[5],9.11 µM (active)
same,AC50,[7],16.9 µM (active)
same,AC50,[4],12.8 µM (active)
